Assay [1] in a line: qHTS assay to test for compound auto fluorescence at 535 nm (green) in HEK293 cells (AID 720680). For orientation: In qHTS, concentration-response curves come from the screen itself.
The nature of assay [2]: qHTS assay to test for compound auto fluorescence at 460 nm (blue) in HEK293 cell free culture (AID 720681). In a few lines:
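Blue fluorescence (Ex 405/Em 460 nm, triamterene-equivalent) was read immediately after pin transfer of compound or DMSO into medium (DMEM, 10% FBS) without cells.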

The nature of assay [3]: qHTS assay to test for compound auto fluorescence at 535 nm (green) in HEK293 cell free culture (AID 720682). In a few lines:
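Compounds were pin-transferred into cell-free DMEM with 10% FBS, and green fluorescence was read at excitation 485 nm and emission 535 nm. Intensities were expressed as fluorescein-equivalent values.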

Assay [4] is described as follows: qHTS assay to test for compound auto fluorescence at 590 nm (red) in HEK293 cell free culture (AID 720683). Summed up: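 Red-channel autofluorescence of compounds in culture medium (DMEM, 10% FBS), no cells, measured at 540/590 nm. Rose Bengal sodium is the reference fluorophore for equivalence.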
The nature of assay [5]: qHTS assay to test for compound auto fluorescence at 590 nm (red) in HepG2 cell free culture (AID 720684). Summed up:
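Steps: dispense MEM/10% FBS medium, no cells; pin compound or DMSO vehicle; read red channel, Ex/Em 540/590 nm. Output given as Rose Bengal sodium equivalents.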

Assay [6] is described as follows: qHTS assay to test for compound auto fluorescence at 460 nm (blue) in HepG2 cell free culture (AID 720685). Summed up: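 Compound (23 nL) or DMSO pinned into cell-free MEM with 10% FBS; blue fluorescence read at 405/460 nm excitation/emission, expressed as auto-fluorescence equivalency to triamterene.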
Assay [7] is described as follows: qHTS assay to test for compound auto fluorescence at 535 nm (green) in HepG2 cell free culture (AID 720686).
Assay [8] in a line: qHTS assay to test for compound auto fluorescence at 460 nm (blue) in HepG2 cells (AID 720687). In a few lines:
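Blue-channel autofluorescence (Ex/Em 405/460 nm, triamterene-equivalent) was measured after 1 hr compound exposure at 37 C, 5% CO2. Cells were HepG2, plated overnight at 37 C in MEM plus 10% FBS.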

Assay [9] has as its target Glucocorticoid receptor (Homo sapiens) (UniProt P04150). In words: qHTS assay to identify small molecule agonists of the glucocorticoid receptor (GR) signaling pathway (AID 720691; active = well fitted activation curve with a large enough effect in the signal ratio in the repeat runs, not every such curve was filed as active; the % refers to the signal ratio). Particulars: GR-bla HeLa, beta-lactamase reporter ratio, 18 h; activation: at 62.4 µM (top of the series). Summed up: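 Fluorescence intensity from LiveBLAzer B/G FRET substrate (2 h, room temperature) reports beta-lactamase expression driven by the glucocorticoid response element in GR-bla HeLa cells after 18 h compound exposure at 37 C.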

Assay [10] shares this target. Put plainly: qHTS assay to identify small molecule antagonists of the glucocorticoid receptor (GR) signaling pathway (AID 720692; active = well fitted inhibition curve with a large enough effect in the signal ratio in the repeat runs, not every such curve was filed as active; the % refers to the signal ratio). Summed up:
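HeLa GR-bla cells; cmpd + dex 5 nM final, 18 h 37 C; LiveBLAzer B/G FRET substrate 2 h RT; fluorescence intensity read. Antagonist mode, qHTS.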

The nature of assay [11]: qHTS assay to identify small molecule antagonists of the glucocorticoid receptor (GR) signaling pathway - cell viability counter screen (AID 720693). Also: nearly all actives have a fitted effect of over 55% in size.
Assay [12] is described as follows: qHTS assay to identify small molecule antagonists of the androgen receptor (AR) signaling pathway - cell viability counter screen (AID 743033; also: nearly all actives have a fitted effect of over 45% in size).
A short description of assay [13]: qHTS assay to identify small molecule antagonists of the androgen receptor (AR) signaling pathway using the MDA cell line - cell viability counter screen (AID 743041; also: nearly all actives have a fitted effect of over 45% in size; also: potency is read from the fitted curve at half-maximal effect). In a few lines: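 Cells were plated at 3,000 per well and left 5 h. Compounds in DMSO were then pinned in, followed by R1881. After 16 h at 37C, CellTiter-Fluor fluorescence gave viability.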
Assay [14] can be described thus: qHTS assay for identifying genotoxic compounds that show differential cytotoxicity against isogenic chicken DT40 cell lines with known DNA damage response pathways - wild type cell line (AID 743012). Also: potency is read from the fitted curve at half-maximal effect; nearly all actives have a fitted effect of over 60% in size. Summed up:
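Wild type DT40, 300 cells/well, ~0.5 h settle at 37 C/5% CO2; compounds in DMSO added by pintool; 40 h at 37 C/5% CO2; CellTiter-Glo, 30 min RT; luminescence.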

Assay [15] is described as follows: qHTS assay for identifying genotoxic compounds that show differential cytotoxicity against isogenic chicken DT40 cell lines with known DNA damage response pathways - Rev3 mutant cell line (AID 743014). Also: nearly all actives have a fitted effect of over 55% in size. Also: potency is read from the fitted curve at half-maximal effect.
Assay [16] is described as follows: qHTS assay for identifying genotoxic compounds that show differential cytotoxicity against isogenic chicken DT40 cell lines with known DNA damage response pathways - Rad54/Ku70 mutant cell line (AID 743015). Also: nearly all actives have a fitted effect of over 60% in size. Also: potency is read from the fitted curve at half-maximal effect.
The target of assay [17] is Androgen receptor (Homo sapiens) (UniProt P10275). Put plainly: qHTS assay to identify small molecule antagonists of the androgen receptor (AR) signaling pathway (AID 743035; active = well fitted inhibition curve with a large enough effect in the signal ratio in the repeat runs, not every such curve was filed as active; the % refers to the signal ratio). Summed up:
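Fluorescence from a beta-lactamase FRET substrate (LiveBLAzer B/G, 2 h, room temperature) measured inhibition of R1881-stimulated signaling in GeneBLAzer AR-UAS-bla HEK293 cells exposed to compound for 16 h at 37C.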

For assay [18] the target is unchanged. Put plainly: qHTS assay to identify small molecule antagonists of the androgen receptor (AR) signaling pathway using the MDA cell line (AID 743042; also: nearly all actives have a fitted effect of over 55% in size; also: potency is read from the fitted curve at half-maximal effect). Summed up: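 Antagonist mode: compounds plus R1881 agonist added to MDA-kb2 AR-luc cells, incubated 16 h at 37C. Luciferase reporter luminescence quantified, with multiplexed CellTiter-Fluor readout for cell viability.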

Assay [19] has the same target. Put plainly: qHTS assay to identify small molecule agonists of the androgen receptor (AR) signaling pathway using the MDA cell line (AID 743040; also: nearly all actives have a fitted effect of over 20% in size). In a few lines: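 Cells plated, 5 h at 37C/0% CO2; compound or DMSO pinned; 16 h at 37C; ONE-Glo added; luminescence measured after 30 min at room temperature. Reporter line: MDA-kb2 with MMTV-luciferase responsive to AR and GR.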

Results filed as inconclusive are left out. Activity calls are given as the source filed them. Unless noted, calls follow the shape of the dose curve; as a rule, active = well fitted curve in the direction sought with a large enough effect in the repeat runs; inconclusive = weak or mixed curves; inactive = no such curve, though single readings can be large; an effect the other way counts as inactive or inconclusive.

Sequence of Androgen receptor (Homo sapiens) (P10275 whole entry, looked up): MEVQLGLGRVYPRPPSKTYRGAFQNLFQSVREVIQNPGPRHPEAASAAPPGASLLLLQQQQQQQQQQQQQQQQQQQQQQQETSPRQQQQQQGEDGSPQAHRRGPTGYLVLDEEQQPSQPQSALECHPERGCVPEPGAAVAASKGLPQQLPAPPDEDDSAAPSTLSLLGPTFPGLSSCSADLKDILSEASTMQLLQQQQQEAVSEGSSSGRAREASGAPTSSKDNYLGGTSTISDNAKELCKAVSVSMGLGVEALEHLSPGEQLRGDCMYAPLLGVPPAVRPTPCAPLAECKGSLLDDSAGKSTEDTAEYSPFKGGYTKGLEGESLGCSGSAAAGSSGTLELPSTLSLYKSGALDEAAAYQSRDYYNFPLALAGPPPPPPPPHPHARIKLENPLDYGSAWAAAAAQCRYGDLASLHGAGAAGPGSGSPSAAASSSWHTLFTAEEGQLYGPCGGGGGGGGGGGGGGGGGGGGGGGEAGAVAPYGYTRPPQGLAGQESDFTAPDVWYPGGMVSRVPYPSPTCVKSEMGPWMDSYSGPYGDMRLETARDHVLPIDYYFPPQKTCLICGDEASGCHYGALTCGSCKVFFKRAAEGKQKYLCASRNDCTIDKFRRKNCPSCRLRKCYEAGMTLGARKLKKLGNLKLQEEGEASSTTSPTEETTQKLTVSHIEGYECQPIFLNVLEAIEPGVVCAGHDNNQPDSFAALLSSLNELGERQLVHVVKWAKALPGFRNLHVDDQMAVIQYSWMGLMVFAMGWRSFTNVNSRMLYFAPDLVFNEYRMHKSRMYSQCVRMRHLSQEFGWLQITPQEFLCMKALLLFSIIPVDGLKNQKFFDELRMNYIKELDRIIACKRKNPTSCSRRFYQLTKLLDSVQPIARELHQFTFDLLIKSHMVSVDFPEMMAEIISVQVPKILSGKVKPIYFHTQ
Sequence of Glucocorticoid receptor (Homo sapiens) (P04150 whole entry, looked up): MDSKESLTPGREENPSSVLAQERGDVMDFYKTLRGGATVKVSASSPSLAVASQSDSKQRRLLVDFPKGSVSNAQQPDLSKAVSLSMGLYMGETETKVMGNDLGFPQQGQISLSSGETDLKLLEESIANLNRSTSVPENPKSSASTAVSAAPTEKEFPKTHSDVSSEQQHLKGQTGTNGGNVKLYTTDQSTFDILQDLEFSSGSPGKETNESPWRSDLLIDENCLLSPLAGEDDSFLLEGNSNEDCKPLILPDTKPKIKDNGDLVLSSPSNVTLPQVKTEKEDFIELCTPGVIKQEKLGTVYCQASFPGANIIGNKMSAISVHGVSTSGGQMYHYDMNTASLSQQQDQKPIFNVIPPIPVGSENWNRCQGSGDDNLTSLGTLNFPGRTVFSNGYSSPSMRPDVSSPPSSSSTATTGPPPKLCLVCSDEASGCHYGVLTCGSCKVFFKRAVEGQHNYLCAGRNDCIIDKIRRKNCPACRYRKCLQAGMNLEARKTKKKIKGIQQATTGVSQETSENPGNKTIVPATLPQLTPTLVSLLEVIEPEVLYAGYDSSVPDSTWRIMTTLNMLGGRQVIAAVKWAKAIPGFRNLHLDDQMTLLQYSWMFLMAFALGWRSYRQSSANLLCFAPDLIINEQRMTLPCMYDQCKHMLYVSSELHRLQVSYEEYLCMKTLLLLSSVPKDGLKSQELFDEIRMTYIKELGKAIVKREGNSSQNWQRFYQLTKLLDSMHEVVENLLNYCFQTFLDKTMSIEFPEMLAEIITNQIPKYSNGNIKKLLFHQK

Consider `CNCC(O)c1ccc(OC(=O)C(C)(C)C)c(OC(=O)C(C)(C)C)c1` (stereo not drawn), for which the Potency result in assay [1], in [2], in [3], in assay [4], in assay [5] and in [7] was “inactive” each time. The Potency result in assay [9], in [10], in [11], in assay [12] and in assay [13] was “inactive” each time. Besides, the compound was called inactive in [6] and in assay [8].

Take `COCC(=O)Nc1cc(Sc2ccccc2)ccc1N=C(NC(=O)OC)NC(=O)OC`: the Potency result in assay [1], in assay [2], in assay [3], in assay [4], in assay [5] and in assay [7] was “inactive” in each case. Besides, the Potency result in [9], in assay [10], in assay [11], in assay [12] and in assay [13] was “inactive” in each case. Moreover, the result in [6] and in [8] was inactive.

Take `C[C@H]1[C@@H](OC(=O)CCC(=O)O)O[C@@H]2OC3(C)CC[C@H]4[C@H](C)CC[C@@H]1[C@@]24OO3`: the Potency entry in [1], in assay [2], in [3], in assay [4], in [5] and in assay [7] was “inactive” in each case. Besides, the Potency entry in [9], in [11] and in [12] was “inactive” throughout. For the same compound, the call in assay [6] and in [8] was inactive. For the same compound, the Potency in assay [14] is 0.188 µM (active); in [15], 0.188 µM (active); in [16] it was 0.119 µM (active).

Consider `CN1C(=O)CN2CCc3ccccc3C2c2cc(Cl)ccc21` (stereo not drawn), for which the Potency entry in assay [1], in assay [2], in assay [3], in assay [4], in [5] and in assay [7] was “inactive” in each case. Further, the Potency result in assay [9], in [11], in assay [15], in [16], in [12] and in assay [13] was “inactive” throughout. Moreover, the call in [6] and in assay [8] was inactive.

Consider `COc1cc2c(cc1OC)CC(=O)N(CCCN(C)C[C@H]1Cc3cc(OC)c(OC)cc31)CC2`, for which the Potency result in assay [1], in assay [2], in [3], in [4], in [5] and in [7] was “inactive” in each case. The Potency result in assay [9], in assay [11], in assay [12] and in assay [13] was “inactive” throughout. The call in [6] and in [8] was inactive. Moreover, in assay [16], the Potency is 9.44 µM (active).

As to `C[N@+]12CCCC[C@@H]1CCC(=C(c1cccs1)c1cccs1)C2`, the Potency entry in assay [1], in [2], in [3], in assay [4], in assay [5] and in assay [7] was “inactive” each time. Moreover, the Potency entry in assay [9], in [11], in [12] and in [17] was “inactive” throughout. Besides, the call in assay [6] and in assay [8] was inactive. Also, the Potency was 10.6 µM (active) in assay [15], 8.41 µM (active) in assay [16], 26.6 µM (active) in assay [13] and 18.8 µM (active) in assay [18].

In the case of `C[C@H](CCCC(C)(C)O)[C@H]1CC[C@H]2[C@@H]3CC=C4C[C@@H](O)CC[C@]4(C)[C@H]3CC[C@]12C`, the Potency result in assay [1], in assay [2], in assay [3], in assay [4], in [5] and in assay [7] was “inactive” each time. Further, the Potency entry in assay [9], in assay [11], in [19], in [13] and in assay [18] was “inactive” throughout. Also, the result in [6] and in [8] was inactive. Also, the Potency in [15] was 0.211 µM (active); in [16], 10.6 µM (active).

The record behind these values is PubChem BioAssay (Tox21).
